# Compound activity: PubChem BioAssay, several laboratories
# Compounds with a hit are over-represented: about 1.8% of the library has one in this group of screens.
# ugtP null kill: kills S. aureus RN4220 lacking UgtP | S. aureus RN4220 ugtP deletion, OD600 growth, 16 h | growth inhibition, % (no concentration beside the values) | hit rate 0.54% among 330,000 | AID 1259309; in the data active = growth inhibition above about 68%;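 note: plate controls were untreated wells for no effect and antibiotic for full effect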
# VHR inh abs: DUSP3 (human) phosphatase inhibition. P51452. recombinant VHR phosphatase, pNPP absorbance. AID 1654. inhibition, % at 13.3 µM. hit rate 0.52% among 290,000; in the data active = inhibition above about 50%
# Target sequence (P51452 whole entry, looked up): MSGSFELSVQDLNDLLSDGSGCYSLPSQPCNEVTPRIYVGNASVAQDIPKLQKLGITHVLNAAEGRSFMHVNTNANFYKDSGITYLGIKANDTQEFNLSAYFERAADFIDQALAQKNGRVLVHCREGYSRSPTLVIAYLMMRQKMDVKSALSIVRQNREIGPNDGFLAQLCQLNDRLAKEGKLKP
# PfHsp40 yeast: restores yeast growth despite PfHsp40 toxicity | S. cerevisiae expressing PfHsp40, growth rescue, ATP luminescence | growth rescue, % at 12.5 µM | hit rate 0.68% among 340,000; in the data active = growth rescue above about 28%, passing the limit was not always enough;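 note: yeast W303a lacking pdr1 and pdr3 grown in galactose medium; growth measured after three days at 30 °C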
# RN4220 kill: kills Staphylococcus aureus RN4220; S. aureus RN4220 growth, OD600, 16 h; inhibition, % (no concentration beside the values); hit rate 0.33% among 330,000; AID 1259311; in the data active = inhibition above about 85%;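 note: plate controls were untreated cells for no effect and reference antibiotic for full effect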
# PrPC TRFRET: reduces human prion protein on the cell surface | P04156 | cell surface PrPC, TR-FRET read-out | AID 720596 | hit rate 0.43% among 370,000 | inhibition, % at 13.8 µM; in the data active = inhibition above about 24%; note: 0% = median of the test wells and 100% = reference compound wells
# Starred values were filed as active, the others as inactive; x = not tested or not shown.
SMILES,ugtP null kill,VHR inh abs,PfHsp40 yeast,RN4220 kill,PrPC TRFRET
COc1cccc(-c2cc3nc(-c4ccccc4)cc(N4CCCC(O)C4)n3n2)c1 (stereo not given),-23,16,72*,-11,12
O=C(CN1C(=O)C(=Cc2cccc(Br)c2)SC1=S)Nc1cccnc1,-9,x,x,0,x
CCOC(=O)C(NCc1ccccc1)(NC(=O)c1ccccc1)C(F)(F)F (stereo not given),1,4,0,1,-5
S=C1SCN(Cc2cccnc2)CN1Cc1cccnc1,x,27,309*,x,-5
CCOC(=O)c1cnc(-n2nc(C)cc2C)nc1NCCc1ccccc1,-7,10,65*,10,9
COc1cc2cnc(-c3ccccc3)c(C(=O)c3ccc(F)cc3)c2cc1OC,-11,x,411*,12,-6
CC(=O)N1CC(=O)Nc2ccc(Br)cc2C1c1ccc(F)cc1 (stereo not given),10,38,85*,2,-3
Cc1ccc(OCC(O)CN2C(=O)NC(C)(C)C2=O)cc1C (stereo not given),-4,-15,1,10,-6
OCCC1CC(O)C(O)[C@]2(Cc3ccccc3CCO2)O1 (stereo not given in full),0,x,x,3,x
O=C(CNc1n[nH]c(=O)[nH]c1=O)NN=CC1CC=CCC1 (stereo not given),-4,x,x,4,x
Cc1cc(-n2ccnc2)n2c(nc3ccccc32)c1C#N,9,20,38*,1,0
CCOc1ccc(S(=O)(=O)NCCc2cn3ccccc3n2)cc1,-2,26,-1,1,4
O=C1N/C(=N\N=Cc2ccco2)SC1Cc1ccc(F)cc1 (stereo not given),10,x,x,-3,x
CS(=O)(=O)/C(C#N)=C/c1cccn1S(=O)(=O)c1ccccc1,3,79,-1,7,-5
CCOC(=O)c1c2c(n(C)c1C)C(=O)C(=O)c1ccc(Br)cc1-2,95*,x,0,95*,-3
O=c1[nH][nH]c2c(N=Cc3ccccc3O)ccc(F)c12,-3,52*,-1,4,x
O=C(CCNc1n[nH]c(=O)[nH]c1=O)NN=Cc1ccccc1Br,-3,x,x,2,x
CC(C)Oc1ccc(CNC(=O)Cn2ccc3cc(S(=O)(=O)N4CCCC4)ccc32)cc1,4,53*,0,4,-4
COc1ccccc1NCc1nc2ccccc2n1C,x,x,x,x,8
O=C(O)c1ccc(N/N=C/C=C/c2ccccc2)cc1,x,-3,458*,x,-2
COc1cc(/C=C2\SC(=S)N(NS(=O)(=O)c3ccc(C)cc3)C2=O)ccc1O,71,4,303*,86*,-21
CCC1(C)Cc2ccccc2-c2nc(-c3ccccc3)oc(=O)c21 (stereo not given),85*,-6,1,-1,-4
O=C(CSc1ccc(Cl)cc1)N1CCN(c2c(Cl)cccc2[N+](=O)[O-])CC1,33,3,66*,-12,-5
COc1cc2c3cc1Oc1c(OC)c(OC)cc4c1C(Cc1ccc(cc1)Oc1cc(ccc1O)CC3N(C)CC2)N(C)CC4 (stereo not given),0,x,x,-1,x
CCCC(=O)NC(c1cccc([N+](=O)[O-])c1)c1ccc2cccnc2c1O (stereo not given),x,x,x,x,13
SMILES,ugtP null kill,VHR inh abs,PfHsp40 yeast,RN4220 kill,PrPC TRFRET
N=C(N)c1ccc(/C=C/c2ccc(C(=N)N)cc2O)cc1,-4,14,137*,20,-32
COc1ccc(C=C2NC(=S)NC2=O)cc1,1,x,-1,-3,-9
Cc1cccc2cc(C(c3nnnn3Cc3ccccc3)N3CCN(C)CC3)c(=O)[nH]c12 (stereo not given),-4,8,-1,3,x
O=C(O)CCCN1C(=O)/C(=C/C=C/c2ccco2)SC1=S,4,21,2,7,-9
O=C(COC(=O)c1ccccc1C(=O)c1ccccc1)Nc1ccc(SC(F)F)cc1,-5,6,94*,5,1
COc1ccccc1N1CCN(/N=C/C=C/c2ccccc2[N+](=O)[O-])CC1,x,50*,0,x,1
COC(=O)c1ccc(N2C(=O)CC(N(C)CCc3ccc(OC)c(OC)c3)C2=O)cc1 (stereo not given),0,27,451*,-3,3
CN1C(=CC=C(C#N)C(=O)Nc2ccc(Cl)cc2)C(C)(C)c2ccccc21,6,x,x,5,x
CC(C)CC(NC(=O)c1[nH]cnc1C(=O)NC(C)c1ccccc1)C(=O)OC(C)(C)C (stereo not given),6,x,x,6,x
N#Cc1ccccc1NC(=O)COC(=O)c1ccc(F)cc1F,14,53*,0,1,5
COc1ccc2nc(NC(=O)Nc3ccccc3)sc2c1,-25,9,2,1,8
C#CCOCCOCCOCCNc1nc(N2CCN(C(=O)C(CO)n3cc(C(N)C(C)C)nn3)CC2)nc(N2CCN(C(=O)C(C(C)O)n3cc(C(N)CCCCN)nn3)CC2)n1 (stereo not given),-10,x,x,3,x
CN(C(=O)COC(=O)c1cc([N+](=O)[O-])ccc1N1CCCC1)C1CCS(=O)(=O)C1 (stereo not given),4,51*,0,12,-21
Cc1ccc(NC(=O)C2=C(c3ccccc3)S(=O)(=O)CCS2(=O)=O)cc1,100*,11,1,66,12
C=CCn1c(SCc2csc(-c3ccc(C)cc3)n2)nnc1-c1ccccc1OC,90*,0,1,-7,4
CCOc1ccc(N=C2NC(=O)SC2=Cc2ccc(O)cc2)cc1,-12,x,x,5,x
O=C(NCCOc1ccc(F)cc1)C1CCC(=O)N(CCc2ccccn2)C1 (stereo not given),3,57*,-1,-4,-3
CCOC(=O)N1C2=NC(C(=O)OC)=C(C(=O)OC)C3N(Cc4ccccc4)c4ccccc4[C@]23CC1C(=O)OC (stereo not given in full),-5,x,x,1,x
CC(CC(=O)NCc1ccco1)=NNC(=O)Cc1ccc(Cl)cc1,9,x,x,11,x
CC(C)(C)C1C=C(C(=O)NC2CC2)OC(OCc2ccc(CO)cc2)C1 (stereo not given),1,x,x,3,x
COc1cc(C=CC(=O)c2ccc([N+](=O)[O-])o2)ccc1O,99*,x,x,68,x
CCCCCc1ccc(OCCCC[n+]2ccccc2)c(CCCCC)c1,93,2,135*,101*,x
CCOC(=O)c1ccc(N2C(=O)C(c3ccccc3)C2c2ccccc2)cc1 (stereo not given),-1,x,x,-5,x
CN(C)c1ccc(C=c2c3cc(O)ccc3n3c2cc(-c2ccccc2)[n+]3C)cc1,x,x,295*,x,-33
Cc1cccc(OP(=O)(NCc2ccccc2)Oc2cccc(C)c2)c1,-16,42,118*,-3,14
NC1=NC[C@@H](CC2CCCCC2)N1CCc1cc(C(F)(F)F)cc(C(F)(F)F)c1,100*,x,-2,100*,x
CC(C(=O)Nc1ccc2ccccc2c1)C1C[C@]1(C)C(NS(=O)(=O)c1ccccc1)c1ccccc1 (stereo not given in full),16,x,x,5,x
COC(=O)c1cc(OC)c(OC)cc1N=CC1=C(O)CC(C)(C)CC1=O,3,55*,0,0,-4
